# Reference: the supplement of paper PMC7156485
# Structures can show the parent of a compound that is named as a salt. ± gives the standard deviation of the averaged measurements.
# Legend:
# Conditions in all cases: concentration: 10 µM; 24 h
# HCC1569 [1] = test: cell number relative to DMSO (% of DMSO); higher = more cells (less growth inhibition / toxicity)
# Summary of the method: (§1)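 After 24 h at 37 °C with compounds at 10 µM, in triplicate, HCC1569 and TDF cells were fixed with 3.7% formaldehyde. Immunostaining used a rabbit anti-H1.0 antibody and an AlexaFluor 647 secondary, with DAPI, and six fields per well were imaged at ×10. H1.0 nuclear intensity or cell number is presented as percent of the plate control, from the median of replicates, with HCC1569 values smoothed for positional effects.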
# TDF [2] = test: as above
# Summary of the method: as §1
# TDF [3] = test: H1.0 immunofluorescence intensity relative to DMSO (% of DMSO); higher = stronger H1.0 induction, active = 120 or more
# Summary of the method: as §1
# HCC1569 [4] = test: H1.0 immunofluorescence intensity relative to DMSO (% of DMSO); higher = stronger H1.0 induction, active = 140 or more
# Summary of the method: as §1
# 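For H1.0 immunofluorescence intensity relative to DMSO in this document: TDF is a line of transformed human dermal fibroblasts of mesenchymal origin.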
# 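For cell number relative to DMSO in this document: TDF denotes transformed human dermal fibroblasts of mesenchymal origin.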
SMILES,cell number (HCC1569 [1]),cell number (TDF [2]),H1.0 immunofluorescence intensity (TDF [3]),H1.0 immunofluorescence intensity (HCC1569 [4])
"CC(N)Cc1cnc[nH]1.Cl.Cl (stereo not drawn) [Histamine, R(-)-alpha-methyl-, dihydrochloride]",97.4,102,95.5 (inactive),93.1 (inactive)
C[N+]1(C)C2CCC1CC(OC(=O)C(CO)c1ccccc1)C2.O=[N+]([O-])[O-] (stereo not given) [Atropine methyl nitrate],101,113,94.9 (inactive),89.7 (inactive)
Cl.c1ccc2c(c1)OCC(C1=NCCN1)O2 (stereo not given) [Idazoxan hydrochloride],102,98.8,99.6 (inactive),99 (inactive)
CC1CC2CCC(O2)C(C)C(=O)OC(C)CC2CCC(O2)C(C)C(=O)OC(C)CC2CCC(O2)C(C)C(=O)OC(C)CC2CCC(O2)C(C)C(=O)O1 (stereo not given) [Nonactin],60.4,50.1,118 (inactive),148 (active)
"CN1CCN(c2ccc3ccccc3n2)CC1.O=C(O)C=CC(=O)O.O=C(O)C=CC(=O)O [Quipazine, N-methyl-, dimaleate]",102,104,93 (inactive),89.8 (inactive)
CCCN1CCCC(c2cccc(C#N)c2)C1.Cl (stereo not drawn) [S(-)-DS 121 hydrochloride],100,96.1,92.4 (inactive),84.5 (inactive)
COc1cccc(C2(O)CCCCC2CN(C)C)c1 (stereo not given) [Tramadol],100,97.7,99.3 (inactive),109 (inactive)
Cl.O=C(CCCN1CCC2(CC1)C(=O)NCN2c1ccccc1)c1ccc(F)cc1 [Spiperone hydrochloride],105,87.3,116 (inactive),99.6 (inactive)
CCCCC(C#N)(Cn1cncn1)c1ccc(Cl)cc1 (stereo not given) [Myclobutanil],104,92.6,102 (inactive),102 (inactive)
COc1ccc(C(CN(C)C)C2(O)CCCCC2)cc1 (stereo not given) [Venlafaxine],102,107,106 (inactive),110 (inactive)
N[C@@](CF)(Cc1cnc[nH]1)C(=O)O [MK-453 hydrochloride],101,103,100 (inactive),91.5 (inactive)
"O=c1cccc2n1CC1CNCC2C1 (single isomer, unassigned; (-)) [(-)-Cytisine]",103,85.2,102 (inactive),96.6 (inactive)
BrC1C(Br)C(Br)C(Br)C(Br)C1Br (stereo not given),101,106,97 (inactive),111 (inactive)
"Br.NC1CCc2cc(O)c(O)cc2C1 (stereo not given) [6,7-ADTN hydrobromide]",104,103,93.1 (inactive),92.4 (inactive)
CCC1C(C)=NN=C(c2ccc(OC)c(OC)c2)c2cc(OC)c(OC)cc21 (stereo not given),93.8,103,93.1 (inactive),90.9 (inactive)
NC(Cc1ccc(N(CCCl)CCCl)cc1)C(=O)O (stereo not given) [Melphalan],86.3 ± 3.1,69.2 ± 5.8,104 (inactive),96.1 (inactive)
COc1cccc2c1cc([N+](=O)[O-])c1c(C(=O)O)cc3c(c12)OCO3 [Aristolochic acid A],102,110,98.4 (inactive),91.2 (inactive)
CC1OC(C[N+](C)(C)C)CC1O.[Cl-] (racemic),102,101,96.4 (inactive),92 (inactive)
C=C1CC2C(CCC3(C)C(=O)CCC23)C2(C)C=CC(=O)C=C12 (stereo not given) [Exemestane],101,97.4,98.1 (inactive),102 (inactive)
CC=C1CC(C)C(O)(CO)C(=O)OCC2=CCN3CCC(OC1=O)C23 (stereo not given) [Retrorsine],101,115,93.8 (inactive),90.4 (inactive)
CCC1(O)C(=O)OCc2c1cc1n(c2=O)Cc2cc3ccccc3nc2-1 [(S)-(+)-Camptothecin],54.2,26.9,126 (active),114 (inactive)
CC(=O)OC1CC2CCC3C(CCC4(C)C3CC([N+]3(C)CCCCC3)C4OC(C)=O)C2(C)CC1[N+]1(C)CCCCC1.[Br-].[Br-] (stereo not given) [Pancuronium bromide],103,96.9,98.8 (inactive),99.5 (inactive)
CCN1CC2(C)CCC(OC)C34C5CC6CCC(O)(C5C(=O)O6)C(C(O)C23)C14 (stereo not given) [Heteratisine],103,105,96.1 (inactive),88.3 (inactive)
COc1ccc(CCN2CCC(Nc3nc4ccccc4n3Cc3ccc(F)cc3)CC2)cc1 [Astemizole],88.6,89,109 (inactive),143 (active)
CN1CC(CO)C=C2c3cccc4[nH]cc(c34)CC21 (stereo not given) [Lysergol],100,106,102 (inactive),87.6 (inactive)
